The results in this text go back to PubChem BioAssay AID540259 (Broad Institute, 2011).

Entries with a potency or affinity are not part of this list. Unmarked numbers belong to inactive results.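 How the source made its calls: active means cell killing, meaning signal decrease, with fitted half-maximal dose at or below ten times the top valid tested dose; inconclusive means poor fit, or flat curve with 30 to 70% signal loss; inactive means the rest.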

A short description of the experiment: HeLa cell cytotoxicity, dose response, cytotoxicity control for MITF activator project, CellTiter-Glo luminescence, cherry-pick samples (AID 540259).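 Further: 0% = DMSO neutral control and -100% = mitoxantrone positive control.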 The note with it: HeLa viability, CellTiter-Glo ATP luminescence, 24 h; series mostly up to 35 µM; activity change, negative = cytotoxicity: at the top concentration.
As for `FC(F)(F)c1cnc(-c2cnc(-c3cccnc3)nc2)c(Cl)c1`, the “activity change, negative = cytotoxicity” value is 12.4%.

As to `COC(=O)Cc1csc(Nc2ccccc2Cl)n1`, the “activity change, negative = cytotoxicity” value is 9.68%.

As to `CN(C)c1ccc(CSc2ccccc2)cc1`, the “activity change, negative = cytotoxicity” value was 4.63%.

With `Nc1nc(COc2ccc3ccccc3c2)cs1`, the “activity change, negative = cytotoxicity” value was 4.74%.

For the molecule `CC1CCN(C(=O)Nc2ccc3nsnc3c2)CC1`, the “activity change, negative = cytotoxicity” value was 7.47%.

Consider `COC(=O)c1ccc(-c2ccc(Cl)cc2)nc1C`, for which the “activity change, negative = cytotoxicity” value was -3.47%.

As for `Cc1ccc(-c2nn(-c3ccccc3)cc2/C=N/O)cc1`, the “activity change, negative = cytotoxicity” value was 27.1% [at 11 µM].

Regarding `Oc1nc(Nc2ccccc2)sc1/C=C1\C=Nc2ccccc21`, the “activity change, negative = cytotoxicity” value was 4.73%.

For `O=C(NC1=NCCS1)c1ccc(Cl)s1`, the “activity change, negative = cytotoxicity” value was 3.77%.

Turning to `COc1ccc2oc(=O)c(C(=O)N3CCN(c4ccccc4C)CC3)cc2c1`, the “activity change, negative = cytotoxicity” value was 6.89%.

On to `O=C(Nc1cccc(F)c1)NC1CCCCCCC1`, for which the “activity change, negative = cytotoxicity” value is -4.47%.

`CC(C)(C)C(=O)N1CCN(c2nc3ccccc3s2)CC1`: the “activity change, negative = cytotoxicity” value was -0.769%.

Turning to `Cc1cc(NC(=O)c2ccc(Cl)cc2)no1`, the “activity change, negative = cytotoxicity” value was -10.9%.

In the case of `O=C(N/N=C/c1ccccc1C(F)(F)F)c1ccc(O)cc1`, the “activity change, negative = cytotoxicity” value is 12.3%.

Take `Oc1cccc(-c2nc3ccc4ccccc4c3c3c2CCC3)c1`: the “activity change, negative = cytotoxicity” value was 10.9% [at 11 µM].

With `COc1c(C)cccc1C(=O)Nc1ccc(N2CCN(S(C)(=O)=O)CC2)cc1`, the “activity change, negative = cytotoxicity” value was 12.3%.

Take `c1csc(-c2nc(N3CCCCC3)no2)c1`: the “activity change, negative = cytotoxicity” value is -0.703%.

For the molecule `c1ccc(-c2ccc3[nH]ccc3c2)cc1`, the “activity change, negative = cytotoxicity” value is -0.975%.

For the molecule `Clc1ccc(-n2nnc(-c3cccnc3Cl)n2)cn1`, the “activity change, negative = cytotoxicity” value was 5.34%.

With `Clc1ccc(C#Cc2cccnc2)cc1`, the “activity change, negative = cytotoxicity” value is 8.41%.

Turning to `C=CCNC(=O)c1ccc2nc(Cc3ccc(OC)cc3)oc2c1`, the “activity change, negative = cytotoxicity” value is 12.1%.

In the case of `Cc1nc2ccccn2c1C(=O)N/N=C/c1ccc2c(c1)OCO2`, the “activity change, negative = cytotoxicity” value is -3.12%.

Regarding `Cc1ccc(NC(=O)CC(=O)c2ccccc2)cc1C`, the “activity change, negative = cytotoxicity” value is -0.353%.

Turning to `c1cnc2nc(-c3ccc4c(c3)OCO4)cn2c1`, the “activity change, negative = cytotoxicity” value was -4.65%.

Consider `CC(=O)NCCC1CCCCN1C(=O)c1cc(COc2cc(C)ccc2C)on1` (stereo unspecified), for which the “activity change, negative = cytotoxicity” value is 4.53%.

As to `CCN1CCN(c2cc3c(nn2)Oc2ccccc2N3C)CC1`, the “activity change, negative = cytotoxicity” value was 10.1%.

In the case of `COc1ccc(-n2nc(C(=O)NCC(=O)N3CCN(c4ccccc4)CC3)c3ccccc3c2=O)c(OC)c1`, the “activity change, negative = cytotoxicity” value was 1.45%.

Take `c1ccc2c(Nc3nnc(-c4ccncc4)s3)cccc2c1`: the “activity change, negative = cytotoxicity” value is 0.946%.

As to `CC(=O)N1N=C(c2ccc(C)cc2)OC1c1ccc(Br)cc1` (stereo unspecified), the “activity change, negative = cytotoxicity” value is 1.6%.

For the molecule `COc1ccc(-c2ccc(C(=O)C3CC3)cc2)cc1`, the “activity change, negative = cytotoxicity” value is 3.45%.

For `c1ccc(COc2ccc(-c3csnn3)cc2)cc1`, the “activity change, negative = cytotoxicity” value is 2.43%.

As to `COc1ccc(NC(=O)Nc2ccc(Br)cn2)cc1`, the “activity change, negative = cytotoxicity” value was 6.21%.

On to `CCCCc1ccc(Nc2ncnc3nc[nH]c23)cc1`, for which the “activity change, negative = cytotoxicity” value is 12.9%.

With `COc1ccc2sc(NCc3ccccc3)nc2c1`, the “activity change, negative = cytotoxicity” value is 0.849%.

For the molecule `CCN=c1scc(-c2ccc(F)cc2)n1/N=C/c1ccccn1`, the “activity change, negative = cytotoxicity” value is 11.2%.

In the case of `COc1cccc2[nH]c(=O)c(-c3ccccc3)cc12`, the “activity change, negative = cytotoxicity” value is 4.93%.
